Laboratory results reported in PubChem BioAssay.
The source made the active and inactive calls.

How the values were obtained:
[1] = test system: Human papillomavirus type 1a protein E7 (residues 44-93); assay: HPV1a E7 fragment binders on microarrays, primary screen, biochemical, small-molecule microarray, residues 44-93, 635 nm fluorescence (AID 1108); conditions: small-molecule microarray binding, fluorescence 635 nm; higher = more signal;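 also: E7 fragment applied at 1 µg/mL in TBST for 1 h at 4 C; score combines spot fluorescence with its signal to noise ratio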
[2] = modulators of HCV replicon luciferase signal, primary screen, HCV replication inhibitor project, Huh7 cells, luciferase reporter (AID 1109); conditions: 48 h, higher = more signal;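 also: huh7 hepatoma cells harbouring a luciferase neomycin HCV replicon reporter; luciferase luminescence as measure of HCV replicon replication; test concentration not given here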
[3] = biological target: Left-right determination factor 2 (Homo sapiens) (UniProt O00292); assay: LEFTY2 binders on small-molecule microarrays, primary screen, biochemical, small-molecule microarray, 635 nm fluorescence scan (AID 1110); conditions: LEFTY2 binding, higher = more signal
Left-right determination factor 2 (Homo sapiens), sequence (O00292 whole entry, looked up): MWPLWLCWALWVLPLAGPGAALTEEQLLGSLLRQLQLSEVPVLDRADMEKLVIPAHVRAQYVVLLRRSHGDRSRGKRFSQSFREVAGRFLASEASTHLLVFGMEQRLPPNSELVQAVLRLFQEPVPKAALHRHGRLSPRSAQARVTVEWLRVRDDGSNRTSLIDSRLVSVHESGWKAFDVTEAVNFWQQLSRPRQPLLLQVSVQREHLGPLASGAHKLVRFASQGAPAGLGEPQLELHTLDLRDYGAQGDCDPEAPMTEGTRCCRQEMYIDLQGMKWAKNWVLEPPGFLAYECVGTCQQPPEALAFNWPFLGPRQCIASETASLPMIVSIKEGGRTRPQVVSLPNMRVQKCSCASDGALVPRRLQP

[4] = biological target: Calmodulin-1 (Homo sapiens) (UniProt P0DP23); assay: CALM1 binders on microarrays, EGTA buffer, profiling panel, biochemical, small-molecule microarray, Cy5-labelled CALM1 (AID 1111); conditions: Cy5-CALM1 binding fluorescence, higher = more signal;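 also: labelled calmodulin applied in Tris saline Tween buffer holding calcium plus EGTA and DTT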
[5] = biological target: Calmodulin-1 (Homo sapiens) (UniProt P0DP23); assay: calcium-bound CALM1 binders on microarrays, profiling panel, artefact control for SMM control-protein annotation, biochemical, small-molecule microarray, Cy5-labelled CALM1, plus calcium (AID 1112); conditions: Cy5-CALM1 binding fluorescence, higher = more signal;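 also: score merges spot fluorescence with signal to noise from triplicate slides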
[6] = small-molecule microarray binders of probe aWnt5a, primary screen, biochemical, biotinylated probe, 635/667 nm fluorescence (AID 1113); conditions: higher = more signal;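 also: score merges 667 nm fluorescence intensity with signal-to-noise per printed feature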
[7] = small-molecule microarray binders of probe aShh, primary screen, biochemical, biotinylated probe, 635/667 nm fluorescence (AID 1114); conditions: higher = more signal;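 also: probe is biotin-labelled aShh protein from a stem cell growth factor screen; measures binding of labelled protein to compounds printed on the slide; score merges feature fluorescence at 667 nm with signal-to-noise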
[8] = small-molecule microarray binders of probe aNog, primary screen, biochemical, biotinylated probe, 635/667 nm fluorescence (AID 1115); conditions: higher = more signal;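 also: probe is biotinylated aNog protein used at 0.15 µg/mL for 1 h at 4 C; z-score combines 667 nm fluorescence of each spot with its signal to noise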
[9] = biological target: Torsin-1A-interacting protein 1 (Homo sapiens) (UniProt Q5JTV8); assay: LAP1 binders from COS7 cell lysate, primary screen, small-molecule microarray, 635/667 nm fluorescence (AID 1116); conditions: COS7-hLAP1 lysate binding, 635 nm fluorescence, higher = more signal
Torsin-1A-interacting protein 1 (Homo sapiens), sequence (Q5JTV8 whole entry, looked up): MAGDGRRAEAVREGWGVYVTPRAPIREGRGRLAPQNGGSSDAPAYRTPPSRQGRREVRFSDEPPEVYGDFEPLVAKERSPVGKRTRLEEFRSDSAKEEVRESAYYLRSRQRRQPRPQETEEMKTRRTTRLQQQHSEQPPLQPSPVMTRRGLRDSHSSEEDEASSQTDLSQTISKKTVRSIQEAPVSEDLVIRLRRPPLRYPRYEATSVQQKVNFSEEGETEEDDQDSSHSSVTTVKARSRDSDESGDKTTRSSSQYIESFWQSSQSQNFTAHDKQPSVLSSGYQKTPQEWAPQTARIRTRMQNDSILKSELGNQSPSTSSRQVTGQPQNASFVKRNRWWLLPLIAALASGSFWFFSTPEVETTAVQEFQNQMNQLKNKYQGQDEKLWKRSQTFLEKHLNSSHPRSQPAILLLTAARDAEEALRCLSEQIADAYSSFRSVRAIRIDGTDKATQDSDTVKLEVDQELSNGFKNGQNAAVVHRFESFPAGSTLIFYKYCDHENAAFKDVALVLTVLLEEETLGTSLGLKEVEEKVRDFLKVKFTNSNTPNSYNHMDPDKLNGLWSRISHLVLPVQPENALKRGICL

[10] = biological target: Alpha-bungarotoxin (Bungarus multicinctus) (UniProt P60615); assay: alpha-bungarotoxin binders on microarray, profiling panel, artefact control for SMM control protein annotation, biochemical, small-molecule microarray, Alexa647 label, 635/667 nm fluorescence (AID 1117); conditions: alpha-BTX-A647 binding fluorescence, higher = more signal
Alpha-bungarotoxin (Bungarus multicinctus), sequence (P60615 whole entry, looked up): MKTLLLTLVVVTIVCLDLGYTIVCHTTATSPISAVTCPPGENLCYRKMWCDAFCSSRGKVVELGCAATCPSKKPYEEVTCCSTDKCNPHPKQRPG

Albumin (Bos taurus) = Albumin (Bos taurus) (UniProt P02769); assay: bovine serum albumin binders on microarray, profiling panel, artefact control for SMM control protein annotation, biochemical, small-molecule microarray, Alexa647 label, 635/667 nm fluorescence (AID 1118); conditions: BSA-A647 binding, fluorescence 635 nm, higher = more signal;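 also: score merges 667 nm emission intensity and signal-to-noise per printed compound spot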
Albumin (Bos taurus), sequence (P02769 whole entry, looked up): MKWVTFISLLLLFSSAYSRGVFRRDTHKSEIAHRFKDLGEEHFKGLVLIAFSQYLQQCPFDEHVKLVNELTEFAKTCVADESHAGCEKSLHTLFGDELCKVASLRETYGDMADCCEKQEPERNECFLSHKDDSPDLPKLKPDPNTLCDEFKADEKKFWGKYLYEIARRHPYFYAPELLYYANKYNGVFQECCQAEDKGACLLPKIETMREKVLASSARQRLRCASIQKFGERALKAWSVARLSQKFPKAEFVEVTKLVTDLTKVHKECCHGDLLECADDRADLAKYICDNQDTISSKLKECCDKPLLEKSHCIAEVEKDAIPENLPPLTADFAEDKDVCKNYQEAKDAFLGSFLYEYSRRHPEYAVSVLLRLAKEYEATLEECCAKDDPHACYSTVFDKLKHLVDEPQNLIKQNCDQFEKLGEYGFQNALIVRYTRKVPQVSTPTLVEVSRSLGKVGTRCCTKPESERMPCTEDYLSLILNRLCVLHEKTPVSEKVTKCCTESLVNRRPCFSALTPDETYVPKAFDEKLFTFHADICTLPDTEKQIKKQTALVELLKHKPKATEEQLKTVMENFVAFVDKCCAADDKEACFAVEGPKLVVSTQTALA

[11] = small-molecule microarray binders of probe aXIP, primary screen, biochemical, NeuroSMM set, 635/667 nm fluorescence (AID 1119); conditions: higher = more signal, called active from +8 up or from −8 down;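 also: probe is the protein aXip251-270 applied at 1 µg/mL to compound-printed slides; binding of probe to printed compounds measured as 667 nm fluorescence plus signal to noise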
[12] = small-molecule binders of probe aNOTCH3, primary screen, biochemical, small-molecule microarray, 635/667 nm fluorescence (AID 1120); conditions: higher = more signal;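 also: probe is a biotin-tagged antibody raised against NOTCH3 rather than NOTCH3 protein; score merges spot fluorescence near 667 nm with spot signal to noise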
[13] = small-molecule binders of probe aNOTCH2, primary screen, biochemical, small-molecule microarray, 635/667 nm fluorescence (AID 1121); conditions: higher = more signal;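 also: score merges feature fluorescence read at 667 nm with its signal to noise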
[14] = biological target: Carbonic anhydrase 2 (Homo sapiens) (UniProt P00918); assay: CAII small-molecule binders, profiling panel, biochemical, small-molecule microarray, Alexa647-labelled CAII (AID 1122); conditions: CAII-A647 binding fluorescence, higher = more signal
[15] = COS7 lysate on small-molecule microarray, probe aHis, 635 nm (AID 1123); conditions: COS7 cell lysate, fluorescence, higher = more signal;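 also: z-score combines 667nm fluorescence intensity with signal-to-noise per printed compound spot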
[16] = compound binding in COS7 lysate, probe aLAP1, primary screen, cell lysate, small-molecule microarray (AID 1124); conditions: probe aLAP1, fluorescence, higher = more signal;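 also: lysate comes from COS7 cells expressing LAP1 and is applied at 0.3 µg/mL; score merges spot fluorescence near 667 nm with signal-to-noise over triplicate slides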
Sam68 (KHDRBS1) = assay: Sam68 small-molecule binders, primary screen, biochemical, small-molecule microarray, 635 nm fluorescence (AID 1125); conditions: small-molecule microarray binding, higher = more signal;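 also: score merges 667 nm channel intensity with signal to noise over triplicate slides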
[17] = test system: Chordin-like protein 2 (CHRDL2); assay: CHRDL2 small-molecule binders, primary screen, biochemical, small-molecule microarray, 635 nm fluorescence (AID 1126); conditions: small-molecule microarray binding, fluorescence 635 nm; higher = more signal;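 also: printed compound slides probed with Chrdl2 protein at 4 µg/mL for 1 h at 4 C; score merges 667 nm emission intensity with signal to noise over three replicate slides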
[18] = biological target: Concanavalin-A (Canavalia ensiformis) (UniProt P02866); assay: ConA small-molecule binders, primary screen, artefact control for SMM control protein annotation, biochemical, small-molecule microarray, Alexa647 label, 635 nm (AID 1127); conditions: ConA-A647 binding fluorescence, higher = more signal;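 also: z combines 667 nm emission intensity with signal-to-noise across three replicate slides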
Concanavalin-A (Canavalia ensiformis), sequence (P02866 whole entry, looked up): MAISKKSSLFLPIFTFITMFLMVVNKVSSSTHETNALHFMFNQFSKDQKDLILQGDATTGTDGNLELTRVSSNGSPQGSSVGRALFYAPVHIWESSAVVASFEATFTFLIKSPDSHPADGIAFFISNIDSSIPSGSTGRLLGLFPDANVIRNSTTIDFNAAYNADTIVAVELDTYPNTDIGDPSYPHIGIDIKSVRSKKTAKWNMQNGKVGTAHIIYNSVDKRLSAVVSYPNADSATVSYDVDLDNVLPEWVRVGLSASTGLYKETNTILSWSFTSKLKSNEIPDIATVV

SMILES	composite z-score [1]	z-score [2]	composite z-score [3]	composite z-score [4]	composite z-score [5]	composite z-score [6]	composite z-score [7]	composite z-score [8]	composite z-score [9]	composite z-score [10]	composite z-score (Albumin (Bos taurus))	composite Z-score [11]	composite z-score [12]	composite z-score [13]	composite z-score [14]	composite z-score [15]	composite z-score [16]	composite z-score (Sam68 (KHDRBS1))	composite z-score [17]	composite z-score [18]
O=C1C[C@@](C(=O)O)(c2ccc([N+](=O)[O-])cc2)[C@@H](c2ccc(CO)cc2I)N1CC12CC3CC(CC(C3)C1)C2	0.997	-3.31	-0.44	1.67	0.889	0.0206	0.0434	0.108	0.817	2.3	0.776	0.235 (inactive)	-0.132	0.0808	0.64	1.63	0.945	0.993	-1.42	1.09
CN(C)CCCCCCNC(=O)[C@@H]1C[C@@H]2C(=O)NCC(=O)N2[C@@H]1c1cccc(OCCO)c1	1.12	-0.358	1.36	0.138	-0.708	-0.0222	0.0948	0.107	1.88	-0.0783	-0.615	1.04 (inactive)	0.113	-0.0519	0.63	2.54	0.212	1.3	1.35	1.22
COc1ccc([Si](C)(C)[C@@H]2[C@@H](CCn3cc([C@H](O)c4ccccc4)nn3)O[C@]3(C(=O)N(C)c4ccccc43)[C@H]2C)cc1	-0.0859	-2.32	0.0661	-0.069	-0.288	-0.197	-0.0769	-0.223	-0.173	0.0489	0.718	0.19 (inactive)	-0.175	-0.19	0.494	0.613	0.0014	0.302	-0.13	0.44
COc1ccc(C#Cc2ccc3c(c2)[C@]2(C(=O)N3)[C@H](C(=O)N3CCc4cc(OC)c(OC)cc4C3)[C@H]3C(=O)O[C@H](c4ccccc4)[C@H](c4ccccc4)N3[C@@H]2c2ccc(OCCO)cc2)cc1	1.39	-0.864	0.483	0.861	-0.0312	0.027	0.0469	-0.551	0.692	0.992	-0.0155	0.289 (inactive)	0.0762	-0.0859	0.136	1.19	0.351	1.24	0.523	1.07
C=CCOC(=O)[C@H]1[C@@H]2C(=O)O[C@@H](c3ccccc3)[C@@H](c3ccccc3)N2[C@@H](c2ccc(OCCOC(=O)[C@H]3C[C@H]4C(=O)N[C@@H](CCCC[N+](C)(C)C)C(=O)N4[C@H]3c3ccc(O)cc3)cc2)[C@]12C(=O)Nc1ccccc12	0.411	-0.581	-0.196	-0.217	-0.687	-0.148	0.0469	-0.32	0.569	0.717	-0.317	0.0338 (inactive)	0.0306	-0.14	0.456	0.776	0.411	0.028	0.518	0.843
